Only some compounds are listed: those with a hit (about 1.6% of all), similar ones and a draw of the others.
KCNQ2 block – rat KCNQ2 potassium channel inhibitors, primary screen, cell-based, CHO-K1, FluxOR thallium flux, B-score; 20 min; hits give low values; B-score at 10 µM; 310,000 compounds, 1.1% hits; AID 2156, 2009;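 active = fluorescence ratio B-score at most minus 3 library SDs, with starting brightness B-score within 2 library SDs, cut at about -5.5 in these data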
Target sequence (O88943 whole entry, looked up): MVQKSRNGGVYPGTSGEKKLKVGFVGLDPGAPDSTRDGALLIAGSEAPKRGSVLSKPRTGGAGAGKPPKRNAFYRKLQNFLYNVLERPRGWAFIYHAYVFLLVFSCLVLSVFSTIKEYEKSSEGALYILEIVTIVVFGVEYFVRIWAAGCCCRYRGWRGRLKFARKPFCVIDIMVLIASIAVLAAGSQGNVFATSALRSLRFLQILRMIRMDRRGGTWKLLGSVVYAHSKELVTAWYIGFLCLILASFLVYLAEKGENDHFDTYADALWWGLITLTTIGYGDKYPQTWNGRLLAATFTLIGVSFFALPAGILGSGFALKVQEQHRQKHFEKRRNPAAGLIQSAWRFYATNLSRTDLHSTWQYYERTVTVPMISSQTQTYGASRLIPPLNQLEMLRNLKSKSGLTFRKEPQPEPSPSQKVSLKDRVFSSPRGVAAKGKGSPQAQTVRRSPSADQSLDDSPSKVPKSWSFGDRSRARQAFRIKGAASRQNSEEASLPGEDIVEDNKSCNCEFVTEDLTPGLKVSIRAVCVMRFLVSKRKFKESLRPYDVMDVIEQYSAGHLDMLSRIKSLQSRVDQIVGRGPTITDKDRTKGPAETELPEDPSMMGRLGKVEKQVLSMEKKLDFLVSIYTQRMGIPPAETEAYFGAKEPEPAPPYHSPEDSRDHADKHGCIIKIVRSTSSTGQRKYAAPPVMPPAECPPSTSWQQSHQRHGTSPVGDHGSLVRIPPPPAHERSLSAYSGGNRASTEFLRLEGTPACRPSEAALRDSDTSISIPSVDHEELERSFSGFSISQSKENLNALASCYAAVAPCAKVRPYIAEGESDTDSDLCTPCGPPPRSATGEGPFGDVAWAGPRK
KCNQ2 enhance – potentiators of rat KCNQ2 potassium channel. Potassium voltage-gated channel subfamily KQT member 2 (Rattus norvegicus), O88943. CHO-K1 KCNQ2, FluxOR thallium flux fluorescence; hits give high values. B-score at 10 µM. 310,000 compounds, 0.54% hits;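 active = fluorescence ratio B-score at least 3 SD of library B-scores, with initial fluorescence B-score within 3 of them, cut at about 5.3 in these data; same plate scores as AID 2156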;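 also: B-score of peak minus minimum over baseline fluorescence ratio after K+ and Tl+ stimulus; positive B-score means potentiation of KCNQ2 with more thallium influx and brighter signal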
Numbers without * were called inactive.

Screening COC(=O)C(Cc1ccccc1)NC(=O)CNC(=O)c1ccccc1OC (stereo not drawn) returned KCNQ2 block inactive and KCNQ2 enhance 0.49.
O=C(CCSc1nc(-c2ccco2)cc(C(F)(F)F)n1)N1CCN(c2ccccn2)CC1 was read as KCNQ2 block inactive.
`Cc1n[nH]c(C)c1CCC(=O)N/N=C/C=C/c1ccccc1` gave KCNQ2 block inactive and KCNQ2 enhance 2.31.
For O=C(NC1CCCC1)c1cc(COc2ccc3ncccc3c2)on1 the results were KCNQ2 block inactive and KCNQ2 enhance 2.95.
Screening Cc1ccc(NC(=O)N(Cc2ccco2)C(C)c2ccco2)cc1C (stereo not drawn) returned KCNQ2 block -5.93* and KCNQ2 enhance -5.93.
Screening Cc1ccc(C)c(N2CCN(C(=O)c3ccc(CS(=O)(=O)c4ccccc4C)o3)CC2)c1 returned KCNQ2 block -6.49* and KCNQ2 enhance -6.49.
`NC(CSCc1cccc(Br)c1)C(=O)O` (stereo not drawn) gave KCNQ2 block -5.95* and KCNQ2 enhance -5.95.
Screening CC(C)Cn1c(-c2cc([N+](=O)[O-])ccc2Cl)nc2c1c(=O)[nH]c(=O)n2Cc1ccccc1 returned KCNQ2 block inactive and KCNQ2 enhance 7.44*.
Screening O=C(CCC(F)(F)F)N1CCCC(N2CCN(c3cccc(Cl)c3)CC2)C1 (stereo not drawn) returned KCNQ2 block inactive and KCNQ2 enhance 1.29.
For O=C(N/N=C/c1cccc([N+](=O)[O-])c1O)c1cccs1 the results were KCNQ2 block inactive and KCNQ2 enhance 5.98*.
For Cc1[nH][nH]c(=O)c1/C=N/N1CCOCC1 the results were KCNQ2 block inactive.
`O=C(C1=C[C@H](c2csc3ccccc23)C[C@H](OCc2ccc(CO)cc2)O1)N1CCCCCCC1` gave KCNQ2 block -5.62* and KCNQ2 enhance -5.62.
`O=C(NCC(=O)N(c1cccnc1)C(C(=O)NC1CCCC1)c1ccccc1F)c1ccco1` (stereo not drawn) gave KCNQ2 block inactive and KCNQ2 enhance 1.29.
For CC(C)c1ccc(CN2CCSCC2)cc1 the results were KCNQ2 block inactive.
Screening COc1cccc(CNc2ccc(S(N)(=O)=O)cc2)c1OCc1ccccc1F returned KCNQ2 block inactive and KCNQ2 enhance 9.3*.
Screening CCOC(=O)C1(Cc2ccc(Cl)cc2)CCN(C(=O)c2cscn2)CC1 returned KCNQ2 block inactive and KCNQ2 enhance 0.66.
Screening CCO[C@@H]1OC(C(=O)N2CCN(Cc3ccccc3)CC2)=C[C@H](c2coc3ccccc3c2=O)[C@H]1CCCO returned KCNQ2 block inactive and KCNQ2 enhance 1.
`CC[C@H]1CC2CN3CCc4c([nH]c5c([C@H]6C[C@H]7[C@H](CC)CN(C)[C@@H](Cc8c6[nH]c6ccccc86)[C@H]7C(=O)OC)c(OC)ccc45)C(C(=O)OC)(C2)C13` gave KCNQ2 block -7.51* and KCNQ2 enhance -7.51.
Screening CCc1cc(SC#N)cc(CC)c1NC(=O)CCl returned KCNQ2 block inactive and KCNQ2 enhance 5.33*.
`CCN(Cc1ccccc1)C(c1ccncc1)c1nnnn1C(C)(C)C` (stereo not drawn) gave KCNQ2 block inactive.
`CC(C)C1=NN(C(=O)c2cccnc2)C(O)(C(F)(F)F)C1` (stereo not drawn) gave KCNQ2 block inactive and KCNQ2 enhance 0.87.
`COc1ccc(Cl)cc1Nc1ncnc2sc(C)c(S(=O)(=O)N3CCC(C)CC3)c12` gave KCNQ2 block -6.69* and KCNQ2 enhance -6.69.
For COc1ccc2c(C)cc(SCC(=O)Nc3nsc(-c4ccc(C)cc4)n3)nc2c1 the results were KCNQ2 block -6.35* and KCNQ2 enhance -6.35.
Screening CN(C)c1ccc(/C=N/Nc2nncc3ccccc23)cc1 returned KCNQ2 block inactive and KCNQ2 enhance 0.7.
`O=C(CN1C(=O)CC(c2ccccc2)S(=O)(=O)c2ccccc21)N1CCCC1` (stereo not drawn) gave KCNQ2 block inactive and KCNQ2 enhance 0.08.
For Cc1ccc(S(=O)(=O)N[C@H](C(=O)OCC(=O)N2N=C(c3ccc(Cl)cc3)CC2c2ccco2)C(C)C)cc1 (stereo partly drawn) the results were KCNQ2 block -6.13* and KCNQ2 enhance -6.13.
`O=[N+]([O-])c1ccc(N2CCOCC2)cc1O` gave KCNQ2 block inactive and KCNQ2 enhance 1.09.
`CC(C)c1ccc(-c2cc(C(=O)N3CCOCC3)c3cc(Br)ccc3n2)cc1` gave KCNQ2 block -6* and KCNQ2 enhance -6.
Cc1cc(C)nc(N=Nc2c(O)n(Cc3ccc(Cl)cc3)c3ccccc23)n1 was read as KCNQ2 block -5.94* and KCNQ2 enhance -5.94.
Screening CCOC(=O)c1c(-c2ccc(C)o2)csc1N returned KCNQ2 block inactive.
CCOC(=O)c1c(-c2ccc(C)o2)csc1NC(=O)COC(=O)c1cccs1 was read as KCNQ2 block -5.99* and KCNQ2 enhance -5.99.
Screening Cn1ncc(Cl)c1C(=O)N1CCN(c2ccc(F)cc2)CC1 returned KCNQ2 block inactive and KCNQ2 enhance 0.37.
Screening CS(=O)(=O)N(CC(=O)N1CCc2ccccc2C1)Cc1ccc(F)cc1 returned KCNQ2 block inactive.
Screening COCCN(C(=S)Nc1ccc(OC)cc1)C(C)c1cccs1 (stereo not drawn) returned KCNQ2 block inactive and KCNQ2 enhance 1.42.
Screening CCOC(=O)N1CCN(c2nc(N(c3ccccc3)c3ccccc3)nc(-n3ccnc3)n2)CC1 returned KCNQ2 block -5.98* and KCNQ2 enhance -5.98.

Assay outcomes (PubChem BioAssay)
